Sampled rows, rich in hits. Any-hit rate of the full collection: about 2.4%.
Nrf2 block = inhibitors of Nrf2 signaling; A549 ARE-Fluc reporter, luciferase luminescence, 18-24 h; Potency, µM (series often up to 46 µM), without a hit: top-dose activity change, negative = inhibition, actives largely listed as inhibitors; 360,000 compounds, 2.1% hits; AID 504444; also: % is scaled to controls: 0 for no effect and ±100 for the full control effect; nearly all actives have a fitted effect of over 60% in size
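A549 ARE_Fluc cells, 5000/well, 5% FBS OPTI-MEM; compounds in dose-response, 18-24 h at 37 °C/5% CO2; CellTiter-Fluor viability read (Ex 405/Em 525), then BugLite luciferase luminescence = Nrf2 activity.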
Nrf2 activator = activates Nrf2 signaling | AREc32 ARE-luciferase reporter (MCF7-derived line), luminescence, 24 h | Potency, µM (series often up to 46.1 µM), inactives show at the top dose activation, actives largely listed as activators | 410,000 compounds, 0.31% hits | AID 624171; also: % of control where 0% means no effect; nearly all actives have a fitted effect of over 65% in size
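Reporter line AREc32 (ARE-Fluc), seeded overnight in OPTI-MEM with 5% FBS; compound pin-transferred, 24 hr at 37 deg C, 5% CO2; luminescent read-out.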
PINK1 expr mod = modulators of PINK1 expression. PINK1 immunofluorescence, high-content cytometry, 24 h. Potency, µM (highest dose often 76.6 µM), for the others: top-dose activation (PINK1 increase), actives largely listed as activators. 410,000 compounds, 0.2% hits; active = well fitted activation curve with a large enough effect; inconclusive = small, poorly fitted or top-dose-only effect; cell line not stated here; also: % of control where 0% means no effect; nearly all actives have a fitted effect of over 65% in size
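Fluorescence from anti-PINK1 antibody, together with nuclear and cell stains, was scanned on a laser-scanning cytometer. Before staining, stable-line cells were incubated 24 hours with compounds at 5 concentrations; primary antibody 12 h at 10 degrees C.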
A549 tox = kills or reduces viability of A549 cells in Nrf2 counter-screen; A549 ARE-Fluc cells, CellTiter-Fluor viability, 18-24 h; Potency, µM (top dose mostly 46 µM), without a hit: at the top dose activity change, negative = cytotoxicity, most hits filed as inhibitors; 390,000 compounds, 0.16% hits; AID 504648; also: % is scaled to controls: 0 for no effect and ±100 for the full control effect
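A549 ARE-Fluc cells in 5% FBS OPTI-MEM, 5000 cells/well, rested 2 h then exposed to compounds in concentration-response for 18-24 h at 37 °C. Viability by CellTiter-Fluor fluorescence (Ex 405/Em 525) after 30 min; luciferase luminescence (BugLite, 15 min, RT) read afterwards.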
Epigenetic reg = derepresses silenced GFP reporter in murine cells | AID 1865 | murine LDR cells, GFP reporter derepression, 30 h | Potency, µM (highest dose often 53.9 µM), without a hit: at the highest dose GFP activation, usual class: activators | 280,000 compounds, 0.2% hits; also: % of control where 0% means no effect; nearly all actives have a fitted effect of over 60% in size
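In this reporter-derepression format, murine cells bearing a silenced integrated CMV-GFP locus incubate with test compound (30 h, 37 C), then are washed and imaged; fluorescent objects of 20–120 um count as induced cells.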
* = called active by the depositor; ? = inconclusive; / = not tested or not shown; [ ] = remark or other dose. Unless noted, calls follow the shape of the dose curve; as a rule, active = well fitted curve in the direction sought with a large enough effect; inconclusive = small, poorly fitted or top-dose-only effect, or another doubt; inactive = no such curve, though single readings can be large; an effect the other way counts as inactive or inconclusive. Potency is read from the fitted curve at half-maximal effect.

SMILES	Nrf2 block	Nrf2 activator	PINK1 expr mod	A549 tox	Epigenetic reg
Nc1c(C(=O)Nc2ccc(C(=O)O)cc2)sc2nc3c(cc12)CCCC3	?	-1%	1%	1%	-1%
CCNc1nc(NCc2ccccc2)nc(SCC(N)=O)n1	-19%	1%	-1%	8%	0%
CCCCN(CCCC)CCNC(=O)c1cc(-c2cccnc2)nc2ccc(S(=O)(=O)N3CCC(C)CC3)cc12	/	-1%	-1%	8%	1%
COc1cc(C(=O)N2CCN(c3ncnc4sc(C)c(C)c34)CC2)cc(OC)c1OC	10µM*	0%	3%[38.3 µM]	?	-8%
COc1cccc(C2c3c(ncn(-c4cccc(F)c4)c3=N)Oc3ccc4ccccc4c32)c1 (configuration not stated)	?	/	/	-1%	/
Cc1ccc(CNC(=O)c2cnn(-c3ccc(F)cc3F)c2C2CCN(C(=O)OC(C)(C)C)CC2)cc1	16µM*	-1%	-1%	?	0%
CC(C)c1ccc(C2C(C#N)=C(N)N3C(=C2C#N)Sc2ccccc23)cc1 (configuration not stated)	/	/	/	/	20µM*
Cc1ccc(CCNC(=O)c2cn(C)c3ccc(S(=O)(=O)N(C)C4CCCCC4)cc3c2=O)cc1	-2%	0%	1%	-1%	0%
CCOC(=O)C1=C(c2ccccc2)N=c2s/c(=C\c3cccc(O)c3)c(=O)n2C1c1cccs1 (configuration not stated)	26µM*	-1%	/	?	?
COc1ccccc1C(=O)Nc1nc2cc3c(cc2s1)OCCO3	12%	8%	2%	-2%	1%
CC(C)(C)c1ccc(-c2noc(CCC(=O)Nc3cccnc3)n2)cc1	0.26µM*	-2%	2%	-2%	/
O=C(COC(=O)/C=C/c1ccccc1[N+](=O)[O-])NCc1ccco1	3%	14µM*	-2%	6%	/
Cc1ccc(C)c(NC(=S)NNC(=O)c2csc3c2CCC(C)C3)c1 (configuration not stated)	21µM*	-1%	3%[38.3 µM]	?	-2%
O=C(NCCN1CCOCC1)c1ccc(Cc2nc3ccccc3[nH]2)cc1	/	/	/	/	1%
CO[C@@H]1/C=C\CC(=O)N2CCC[C@@H]2C(=O)OC[C@H](C)C(=O)OC[C@H]1C	/	/	/	/	0%[10.1 µM]
COc1cccc(C(=O)Nc2nc(-c3ccc4c(c3)OCO4)cs2)c1	13µM*	4%	9%	-23%	-1%
CN(NS(=O)(=O)c1ccc(Br)cc1)c1nc(C(F)(F)F)nc2ccccc12	21µM*	2%	16µM*	?	0%
COc1ccc(-c2cc(C(F)(F)F)n3nc(C(=O)N4CCCCC4)cc3n2)cc1OC	26µM*	0%	2%	-19%	2%
Oc1ccc(Cl)cc1C1C=C(c2ccc3c(c2)OCO3)NC(c2ccc(Cl)cc2)N1 (configuration not stated)	?	/	2%	1%	/
CC(C)Cc1ccc(S(=O)(=O)Nc2ccc3[nH]c(=O)[nH]c3c2)cc1	18µM*	1%	5%	0%	11%
CC1(C)Cc2c(c(N3CCOCC3)nc3sc4c(NCc5ccco5)nnnc4c23)CS1	?	5%	-1%	-11%	0%
O=C1c2ccccc2C(=O)N1CCCCN(C(=O)c1cc([N+](=O)[O-])cc([N+](=O)[O-])c1)c1ccc(Cl)cc1	23µM*	0%	-2%	-12%	3%
Cc1ccc2c(c1)N(C)/C(=C/c1cccc[n+]1CCO)S2	-15%	2%	4%	-21%	/
Cc1cccc(OCc2nnc(SCC(=O)c3ccccc3)o2)c1	13%	3%	5%	1%	-2%
O=C(c1ccc(Cl)s1)N1CCN(c2nc3ccccc3s2)CC1	7.3µM*	1%	15%	-14%	1%
SMILES	Nrf2 block	Nrf2 activator	PINK1 expr mod	A549 tox	Epigenetic reg
Cc1nc(-c2cccc(NC(=O)c3cccs3)c2)cs1	-13%	?	-1%	-12%	2%
O=C(c1cccc(Cn2cccn2)c1)N1CCC(n2c(C3CCCO3)nc3cc(C(F)(F)F)ccc32)CC1 (configuration not stated)	/	/	0%	/	/
O=C(O)c1ccc(NC2=C/C(=N/S(=O)(=O)c3ccccc3)c3ccccc3C2=O)cc1	12%	-3%	-2%	-14%	-1%
N#CC1=C2SCC(O)(c3ccccc3)N2C(=O)CC1c1ccccc1F (configuration not stated)	10µM*	5%	9%	-6%	-2%
CCC1CN(Cc2cccn2-c2ccccn2)Cc2cc(OC)ccc2O1 (configuration not stated)	/	/	0%	/	/
Cc1ncc2c(c1CNC(=O)c1ccc3c(c1)OCO3)CCN(C(=O)c1csc3c1CCCC3)C2	/	/	0%	/	/
CC(C)c1ccc(NC(=O)c2cnc3sc(N4CCCC4)nn3c2=O)cc1	2.3µM*	0%	1%	-8%	0%
COc1cc2c3nnc(-c4ccccc4)c-3cn(Cc3ccccc3F)c2cc1OC	-13%	?	?	5%	?
CCOC(=O)C1CCCCN1C(=O)c1cnn(-c2nccc(-c3cc(C)sc3C)n2)c1C1CC1 (configuration not stated)	/	/	1%	/	/
Cc1ccc(NC(=O)Nc2cccnc2)cc1NC(=O)Nc1cccnc1	18µM*	0%	-1%	-16%	2%
COc1ccccc1N/C=C/c1onc(C)c1[N+](=O)[O-]	?	-2%	5%	?	?
c1ccc(-c2ncnc3nc4n(c23)CCC4)cc1	-4%	0%	7.9µM*	-9%[1.84 µM]	0%
Nc1nc2ccccc2cc1-c1cccs1	?	4%	0%	0%	/
Cc1cccc(N2CCN(CC(=O)Nc3ccc(S(=O)(=O)N4CCOCC4)cc3)CC2)c1C	16µM*	0%	0%	-14%	/
COc1cc(NC(=O)CSc2cc(=O)n(C)c3ccccc23)cc(OC)c1OC	21µM*	-1%	1%	-11%	0%
Cc1cccc(C)c1NC(=O)CCC(=O)N1Cc2ccccc2Oc2ncccc21	?	0%	0%	4%	-1%
CCn1c(N2CCN(C(=S)Nc3ccc(OC)cc3)CC2)nc2ccccc21	16µM*	3%	0%	-9%	0%
O=C1Nc2cc(C(=O)N3CCN(c4ccccn4)CC3)ccc2S/C1=C\c1ccccc1	23µM*	1%	0%	-2%	/
O=C(Nc1ccc2nc(-c3ccc(Br)o3)[nH]c2c1)c1cccs1	18µM*	7%	0%	?	0%
Cc1cc(C(=O)COC(=O)c2ccc(NC(=O)CC#N)cc2)c(C)n1CC(F)(F)F	/	3%	0%	/	/

High-throughput results deposited in PubChem by National Center for Advancing Translational Sciences (NCATS).
